Here are results for 2 compounds from PubChem BioAssay AID682 (University of Pittsburgh Molecular Library Screening Center, 2007).

A short description of this assay: redox cycling H2O2 generation, 0.5 mM DTT, dose response, artefact control, biochemical, Cdc25B catalytic domain (AID 682). To be noted: cell-free redox cycling H2O2 generation.

This is one part of the list. Unmarked numbers belong to inactive results. Rule as the data show it: active = EC50 below about 30 µM; inactive = the rest. A value given as a limit tells only on which side of the number the result lay.

The EC50 is the concentration needed to bring the measured effect to its halfway point. For the compound `COc1cccc2c(C)c(C(=O)O)[nH]c12`, the EC50 was over 50 µM.

Regarding `c1ccc(CSc2nnc(-c3ccco3)c(-c3ccco3)n2)cc1`, the EC50 is over 50 µM.
